Inconclusive results are not listed. Where a call stands in place of a potency, no number is given. Activity calls are given as the source filed them. The call rests on the fitted dose curve; in most records, active means well fitted curve in the direction sought with a large enough effect; inconclusive means small, poorly fitted or top-dose-only effect, or another doubt; inactive means no such curve, though single readings can be large; an effect the other way counts as inactive or inconclusive.
Legend:
[1] = P-glycoprotein substrates identified in KB-8-5-11 adenocarcinoma cell line, qHTS therapeutic library screen (AID 1346987); further: nearly all actives have a fitted effect of over 65% in size
Summary of the method: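 Steps: plate 500 KB-8-5-11 cells/well in DMEM + 10% FCS (colchicine removed); pin compounds in dose-response; incubate 72 h, 37 degree C, 5% CO2; add CellTiter-Glo, 5 min; read luminescence.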

[2] = NS1 protein of Zika virus - qHTS assay to identify small molecule inhibitors in human HEK 293 cells (AID 1347053); further: nearly all actives have a fitted effect of over 55% in size; further: potency means the concentration at half of the fitted maximal effect
Summary of the method: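 Following 20 h seeding, HEK 293 cells took compound, then 1 h later ZIKV MR766 (MOI = 0.5). Incubation ran 24 h at 37 C before TR-FRET detection of NS1; a drop in signal indicates inhibition.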

[3] = qHTS of pediatric cancer cell lines to identify multiple opportunities for drug repurposing: Primary screen for TC32 cells (AID 1347089); further: nearly all actives have a fitted effect of over 60% in size; further: potency means the concentration at half of the fitted maximal effect
Summary of the method: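 Luminescent CellTiter-Glo read-out of metabolically active TC32 cells after 48 h compound exposure. Primary: MIPE 11-point, 0.78 nM–46 µM; NPC 8-point, 0.59 nM–46 µM. Confirmatory: 11-point dilutions.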

CC(NCCc1ccc(O)cc1)C(O)c1ccc(O)cc1 (stereo not drawn)
Potency [1]: inactive
Potency [2]: inactive
Potency [3]: inactive

CC(C)C[C@@H](N)[C@H](O)C(=O)N[C@H](C(=O)N[C@H](C(=O)N[C@@H](CC(=O)O)C(=O)O)C(C)C)C(C)C
Potency [1]: inactive
Potency [2]: inactive
Potency [3]: inactive

CC1=C(C(=O)Nc2cc3cn[nH]c3cc2F)C(c2ccc(C(F)(F)F)cc2)CC(=O)N1 (stereo not drawn)
Potency [1]: inactive
Potency [2]: inactive
Potency [3]: inactive

Cc1cc2c(cc1C1(c3ccc(C(=O)O)cn3)CC1)C(C)(C)CCC2(C)C
Potency [1]: inactive
Potency [2]: inactive
Potency [3]: inactive

O=C(O)c1nc(=O)[nH]c(=O)[nH]1
Potency [1]: inactive
Potency [2]: inactive
Potency [3]: inactive

OCCn1cc(-c2ccc3c(c2)CCC3=NO)c(-c2ccncc2)n1
Potency [1]: inactive
Potency [2]: inactive
Potency [3]: inactive

COc1cc(Nc2nc3ccccc3nc2NS(=O)(=O)c2ccc(NC(=O)c3ccc(C)c(OC)c3)cc2)cc(OC)c1
Potency [2]: inactive
Potency [3]: inactive

Cc1nn(Cc2ccccc2Cl)c(C)c1CN(C)CC(O)COc1ccc(Cl)cc1 (stereo not drawn)
Potency [2]: inactive
Potency [3]: inactive

Nc1ccn([C@@H]2O[C@H](CO)[C@@H](O)[C@H]2O)c(=O)n1
Potency [2]: inactive
Potency [3]: 29.4 nM (active)

CNC1[C@H](O)C(O[C@@H]2C(O)C(O[C@H]3O[C@H]([C@@H](C)NC)CC[C@H]3N)[C@@H](N)C[C@H]2N)OC[C@]1(C)O (stereo partly drawn)
Potency [2]: inactive
Potency [3]: inactive

CN1CCC[C@H]1CCO[C@](C)(c1ccccc1)c1ccc(Cl)cc1
Potency [2]: inactive
Potency [3]: inactive

Cc1cc(-c2ncc(CC(=O)Nc3ccc(-c4cnccn4)cn3)cc2C)ccn1
Potency [2]: inactive
Potency [3]: inactive

CCNC(=O)Nc1ccc(Oc2ncnc(N)c2C=NOC)cc1Cl
Potency [2]: inactive
Potency [3]: inactive

C[C@@H]1[C@H](C)CC[C@]2(C(=O)O)CC[C@]3(C)C(=CC[C@@H]4[C@@]5(C)CC[C@H](O)C(C)(C)[C@H]5CC[C@]43C)[C@@H]12
Potency [2]: inactive
Potency [3]: 19000 nM (active)

CC(=O)O[C@]1(C(C)=O)CC[C@H]2[C@@H]3C=C(Cl)C4=CC(=O)[C@@H]5C[C@H]5[C@]4(C)[C@@H]3CC[C@@]21C
Potency [2]: inactive
Potency [3]: inactive

C[C@]12CCC3=C4CCC(=O)C=C4CC[C@@H]3[C@H]1CC[C@@]2(O)CC#N
Potency [2]: inactive
Potency [3]: inactive

Nc1ncnc2c1c(-c1cccc(OCc3ccccc3)c1)cn2C1CC(CN2CCC2)C1 (stereo not drawn)
Potency [2]: inactive
Potency [3]: 9300 nM (active)

c1cc(OCCN2CCCCC2)cc(-c2n[nH]c3ccc(-c4ncn[nH]4)cc23)c1
Potency [2]: inactive
Potency [3]: inactive

CN(C)S(=O)(=O)c1ccc2c(c1)C(=Cc1cc3c([nH]1)CCCC3)C(=O)N2
Potency [2]: inactive
Potency [3]: inactive

CC(C)(C)c1nc(-c2cccc(NS(=O)(=O)c3c(F)cccc3F)c2F)c(-c2ccnc(N)n2)s1
Potency [2]: inactive
Potency [3]: inactive

Cc1ccc2c(c1)C(=O)[C@]1(O)CCN(c3ccccc3)C1=N2
Potency [2]: inactive
Potency [3]: inactive

COc1c(C)cnc(Cn2cnc3c(Cl)nc(N)nc32)c1C
Potency [2]: inactive
Potency [3]: 1170 nM (active)

Fc1ccc(C(c2ccc(F)cc2)N2CCN(CC=Cc3ccccc3)CC2)cc1
Potency [2]: inactive
Potency [3]: inactive

CN(C)CCN(C)C(=O)c1ccc(NC(=O)Nc2ccc(-c3nc(N4CCOCC4)c4ccn(CC(F)(F)F)c4n3)cc2)cc1
Potency [2]: 3320 nM (active)
Potency [3]: 147 nM (active)

O=C(c1ccc(C(=O)N2CCC(N3CCCC3)CC2)c(Nc2ccccc2)c1)N1CCC(N2CCCC2)CC1
Potency [2]: inactive
Potency [3]: inactive

C[C@@H]1O[C@@H](O[C@H]2CC[C@@]3(C)[C@H](CC[C@@H]4[C@H]3C[C@@H](O)[C@]3(C)[C@@H](C5=CC(=O)OC5)CC[C@]43O)C2)C[C@H](O)[C@@H]1O[C@H]1C[C@H](O)[C@H](O[C@H]2C[C@H](O)[C@@H](O)[C@@H](C)O2)[C@H](C)O1 (stereo in doubt)
Potency [2]: 136 nM (active)
Potency [3]: 380 nM (active)

CNC(=O)c1ccc2c(C(=Nc3cccc(CN(C)C)c3)c3ccccc3)c(O)[nH]c2c1
Potency [2]: inactive
Potency [3]: inactive

CCC[C@H](N[C@@H](C)C(=O)N1[C@@H]2CCCC[C@H]2C[C@H]1C(=O)O)C(=O)OCC
Potency [2]: inactive
Potency [3]: inactive

COc1ccnc(CS(=O)c2nc3ccc(OC(F)F)cc3[nH]2)c1OC (stereo not drawn)
Potency [2]: inactive
Potency [3]: inactive

O=C(O)Cc1cccc(OCCCN(Cc2cccc(C(F)(F)F)c2Cl)CC(c2ccccc2)c2ccccc2)c1
Potency [2]: inactive
Potency [3]: inactive

CC(=O)OCC(=O)[C@@]12OC(C)(C)O[C@H]1C[C@H]1[C@@H]3C[C@H](F)C4=CC(=O)C=C[C@]4(C)[C@@]3(F)[C@@H](O)C[C@@]12C
Potency [2]: inactive
Potency [3]: inactive
